This passage reports growth results from PubChem BioAssay (NCI).

Molecules are shown by their SMILES. This is part of a sample that, as a whole, favours compounds with a hit. Of some 83,000 tested, about 20% had one in any assay.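 Activity criterion: percent growth below 10, measured after cells in 96-well plates were exposed to a single compound concentration for 48 hours.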 Activity calls are given as the source filed them.

The subject of the assay is SK-MEL-28 melanoma. In words: NCI-60 one-dose screen, 48 h (100 = growth as untreated, 0 = no growth, -100 = all killed). The following applies: 10 µM unless noted.
With `CC(=O)Nc1nc(C(=O)N2N=C(C)/C(=C/c3cccs3)C2=O)cs1`, the growth was 111% (inactive).

As to `CN1C(=O)[C@H]2c3c1cccc3[C@@]13NC(=O)O[C@H]1[C@H](CCC3(C)C)C2(C)C`, the growth was 109% (inactive).

For `CC(=O)C1CCC(C)=CC1=O` (centres undefined), the growth is 103% (inactive).

As to `COc1cccc(-n2cc(-c3nc(Cl)c4ccccc4n3)nn2)c1`, the growth was 95% (inactive).

`Nc1c(C(=O)Nc2cccc(Cl)c2Cl)sc2nc3c(cc12)C(=O)CCC3`: the growth is 65% (inactive).

Turning to `COc1cc(/C=C2\CCCC3=C2NC(C)=NC3c2cc(OC)c(OC)c(OC)c2)cc(OC)c1OC` (centres undefined), the growth is 31.9% (inactive).

For the compound `O=c1[nH]c(-c2cn(-c3ccc(Cl)cc3)nn2)nc2ccccc12`, the growth was 58.1% (inactive).

`CC/C(=C(\c1ccc(O)cc1)c1ccc(OCCN(C)CCN(C)C(=O)CCC(=O)c2c(C)[nH]c(/C=C3\N=C(c4ccc[nH]4)C=C3OC)c2C)cc1)c1ccccc1`: the growth is 61.7% (inactive).

As for `Cc1cc(Nc2nc(-c3ccncc3)nc3ccccc23)n[nH]1`, the growth was 69.1% (inactive).

As to `COc1cc(C2C=C(C)N=C3SC=CN32)cc(OC)c1OC` (centres undefined), the growth is 109% (inactive).

For the compound `COC1=CC(c2ccc[nH]2)=N/C1=C\c1[nH]c(C)c(C(=O)CCC(=O)Oc2ccc3c(c2)CCC2C3CC[C@]3(C)[C@@H](O)CC[C@@H]23)c1C` (some centres undefined), the growth was 41.2% (inactive).

As to `Cc1ccc(Cn2c(-c3nonc3N)nc3ccccc32)cc1`, the growth was 90% (inactive).

On to `O=C(Nc1ccccc1)OCC1OCOC(COC(=O)Nc2ccccc2)C1OC(=O)Nc1ccccc1` (centres undefined), for which the growth was 39.2% (inactive).

On to `CC1=CNNc2c3ncnc-3ncn21`, for which the growth was 105% (inactive).

As for `CCN(CC)c1cc(/C=C/c2ccc(OC)c(OC)c2)nc2cc(F)c(F)cc12`, the growth was 98.2% (inactive).

Turning to `CCCCCCCCCCCCOB(OCCCCCCCCCCCC)OCCCCCCCCCCCC`, the growth is 108% (inactive).

For `c1ccn2nnnc2c1`, the growth is 106% (inactive).

For `Nc1c(C(=O)Nc2c(Cl)cccc2Cl)sc2nc3c(cc12)CCCCC3`, the growth was 59.2% (inactive).

For the compound `COc1ccc(-n2c(C)cc(-c3ccccc3)c2C)cc1`, the growth was 58.1% (inactive).

For the compound `COc1cc2c(cc1OC)C1(C)N(CC2)C(=O)OC1(C)C` (centres undefined), the growth is 112% (inactive).

`COc1ccc(/C=C/c2nc(N3CCOCC3)c3nc(Cl)c(Cl)cc3n2)cc1OC`: the growth is 109% (inactive).

Turning to `Cc1cccc(NC(=O)c2sc3nc4c(cc3c2N)CCCC4)c1`, the growth is 53% (inactive).

In the case of `O=C(/C=C/c1ccccc1)n1c(-c2ccc(Cl)cc2)nc2ccccc21`, the growth is -65.4% (active).

For `COc1cc(Cn2c(-c3nonc3N)nc3ccccc32)ccc1C`, the growth was 51.6% (inactive).

`Clc1ccc(-c2nc(-c3ccco3)cn3ccnc23)cc1`: the growth was 102% (inactive).

For the compound `Oc1ccc(N=Cc2ccccc2)cc1`, the growth was 113% (inactive).

For the compound `CCCCCc1c(C)[nH]c(/C=c2\[nH]/c(=C3/C=c4ccccc4=N3)cc2OC)c1C`, the growth is -60.2% (active).

For the compound `COc1cc2nc(Cl)nc(NCCO)c2cc1OC`, the growth was 112% (inactive).

Regarding `CCC1CCc2nc3sc(C(=O)Nc4ccccc4C)c(N)c3cc2C1` (centres undefined), the growth was 49.5% (inactive).

Turning to `Cc1cc(Nc2nc(C(=O)Nc3ccccc3)nc3ccccc23)n[nH]1`, the growth was 69.5% (inactive).

As to `c1ccc2nc(-c3ccc4ccccc4n3)ccc2c1`, the growth is 106% (inactive).

For the compound `Clc1nc2ccccc2nc1CI`, the growth was 103% (inactive).

As for `Cc1cccc(NC(=O)c2sc3nc4c(cc3c2N)CCC4)c1C`, the growth is 57.8% (inactive).

For the compound `Clc1cccc(Cl)c1Cn1c(-c2cncs2)nc2ccccc21`, the growth is 105% (inactive).

Consider `Clc1ccc(/C=C/c2nc(N3CCOCC3)c3nc(Cl)c(Cl)cc3n2)cc1`, for which the growth is 111% (inactive).

In the case of `Cc1cc(Nc2nc(-c3ccc(F)cc3)nc3ccccc23)n[nH]1`, the growth is 56.3% (inactive).

For `COC(=O)[C@H]1[C@H](OC)[C@@H](OC(=O)/C=C/c2ccncc2)CC2CN3CCc4c([nH]c5cc(OC)ccc45)[C@@H]3C[C@@H]21` (some centres undefined), the growth is 94.5% (inactive).

As for `CN(C)c1ncc(-c2ccc(C(F)(F)F)cc2)c(NC2CCCCCC2)n1`, the growth is 48.9% (inactive).

On to `CC(=O)Nc1ccc(S(=O)(=O)N2C(=O)CCC2C(=O)Nc2ccccc2)cc1` (centres undefined), for which the growth was 48.6% (inactive).
